Reference: the supplement of paper PMC11732987, “Enantioselective OTUD7B fragment discovery through chemoproteomics screening and high-throughput optimisation” (Communications Chemistry, 2025)

Tests used:
Test in all cases: log2 ratio of Biotin-Ahx-Ub-VS probe labelling (fragment/DMSO); higher = less target engagement (more negative = stronger competition), active = hit call of the paper (q ≤ 0.05, log2 ratio ≤ -1)
Settings in all cases: compound concentration: 200 uM; treatment time: 3 h
USP19 = biological target: T1, USP19 (UniProt O94966)
T1 sequence (whole entry): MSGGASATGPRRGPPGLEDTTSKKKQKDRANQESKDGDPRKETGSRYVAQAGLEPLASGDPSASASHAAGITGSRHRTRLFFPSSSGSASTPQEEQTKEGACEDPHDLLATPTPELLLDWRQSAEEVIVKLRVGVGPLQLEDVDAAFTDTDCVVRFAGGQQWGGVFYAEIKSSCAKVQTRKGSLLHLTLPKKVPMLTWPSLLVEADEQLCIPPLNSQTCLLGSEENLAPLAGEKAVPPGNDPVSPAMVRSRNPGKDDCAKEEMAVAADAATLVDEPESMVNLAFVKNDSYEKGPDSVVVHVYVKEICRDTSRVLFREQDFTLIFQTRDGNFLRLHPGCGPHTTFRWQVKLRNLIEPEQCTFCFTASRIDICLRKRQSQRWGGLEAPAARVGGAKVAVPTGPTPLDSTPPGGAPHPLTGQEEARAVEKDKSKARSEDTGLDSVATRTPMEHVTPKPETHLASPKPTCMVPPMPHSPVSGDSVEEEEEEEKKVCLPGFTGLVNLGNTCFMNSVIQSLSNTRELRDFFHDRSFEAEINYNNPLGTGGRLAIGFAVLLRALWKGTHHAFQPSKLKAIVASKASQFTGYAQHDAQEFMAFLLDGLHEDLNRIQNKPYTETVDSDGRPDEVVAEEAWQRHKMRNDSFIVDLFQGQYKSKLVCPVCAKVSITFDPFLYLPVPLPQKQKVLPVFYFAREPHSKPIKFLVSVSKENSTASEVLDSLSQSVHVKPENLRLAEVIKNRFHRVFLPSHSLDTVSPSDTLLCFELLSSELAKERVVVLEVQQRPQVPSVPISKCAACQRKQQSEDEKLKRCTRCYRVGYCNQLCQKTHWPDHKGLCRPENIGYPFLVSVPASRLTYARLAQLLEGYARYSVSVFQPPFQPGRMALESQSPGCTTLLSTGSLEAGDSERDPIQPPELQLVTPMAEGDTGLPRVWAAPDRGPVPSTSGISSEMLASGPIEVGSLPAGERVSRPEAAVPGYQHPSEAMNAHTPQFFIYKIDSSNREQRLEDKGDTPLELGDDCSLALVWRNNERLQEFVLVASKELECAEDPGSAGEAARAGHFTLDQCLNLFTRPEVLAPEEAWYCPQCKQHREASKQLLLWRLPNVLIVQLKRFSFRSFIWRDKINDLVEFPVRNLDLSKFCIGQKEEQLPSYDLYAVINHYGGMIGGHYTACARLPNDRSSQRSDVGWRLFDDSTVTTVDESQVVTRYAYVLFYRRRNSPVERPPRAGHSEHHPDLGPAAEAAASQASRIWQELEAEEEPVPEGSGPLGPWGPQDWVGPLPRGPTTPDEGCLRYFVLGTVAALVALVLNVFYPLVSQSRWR
Outline: (§1)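 The table lists average log2 ratios of fragment over vehicle, from an unpaired t-test on global-median-normalised Spectronaut label-free quantities. Proteins with ≥2 unique peptides were used. Samples were HEK293T lysate (495 µg) treated in triplicate with fragment at 200 µM or vehicle for 3 h, then with Biotin-Ahx-Ub-VS (0.5 µM final) for 1 h, with labelled DUBs NeutrAvidin-enriched and run by diaPASEF LC-MS/MS.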

USP22 = biological target: T2, USP22 (UniProt Q9UPT9)
T2 sequence (whole entry): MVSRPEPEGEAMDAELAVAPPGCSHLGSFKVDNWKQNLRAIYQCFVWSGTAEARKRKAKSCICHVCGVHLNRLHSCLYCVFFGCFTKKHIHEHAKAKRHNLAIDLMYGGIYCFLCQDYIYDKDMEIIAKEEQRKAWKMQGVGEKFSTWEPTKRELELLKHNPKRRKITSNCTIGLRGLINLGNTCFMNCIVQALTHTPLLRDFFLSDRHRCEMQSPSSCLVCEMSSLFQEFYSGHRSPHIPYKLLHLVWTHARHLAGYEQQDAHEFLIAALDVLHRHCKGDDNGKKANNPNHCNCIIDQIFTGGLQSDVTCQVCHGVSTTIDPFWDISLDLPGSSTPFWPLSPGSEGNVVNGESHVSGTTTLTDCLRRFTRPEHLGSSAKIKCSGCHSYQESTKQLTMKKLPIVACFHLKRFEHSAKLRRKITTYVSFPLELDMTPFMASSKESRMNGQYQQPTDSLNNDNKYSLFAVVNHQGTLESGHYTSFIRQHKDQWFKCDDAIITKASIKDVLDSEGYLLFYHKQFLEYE
Outline: as §1

USP24 = USP24 (UniProt Q9UPU5)
Outline: as §1

USP25 = biological target: T3, USP25 (UniProt Q9UHP3)
T3 sequence (whole entry): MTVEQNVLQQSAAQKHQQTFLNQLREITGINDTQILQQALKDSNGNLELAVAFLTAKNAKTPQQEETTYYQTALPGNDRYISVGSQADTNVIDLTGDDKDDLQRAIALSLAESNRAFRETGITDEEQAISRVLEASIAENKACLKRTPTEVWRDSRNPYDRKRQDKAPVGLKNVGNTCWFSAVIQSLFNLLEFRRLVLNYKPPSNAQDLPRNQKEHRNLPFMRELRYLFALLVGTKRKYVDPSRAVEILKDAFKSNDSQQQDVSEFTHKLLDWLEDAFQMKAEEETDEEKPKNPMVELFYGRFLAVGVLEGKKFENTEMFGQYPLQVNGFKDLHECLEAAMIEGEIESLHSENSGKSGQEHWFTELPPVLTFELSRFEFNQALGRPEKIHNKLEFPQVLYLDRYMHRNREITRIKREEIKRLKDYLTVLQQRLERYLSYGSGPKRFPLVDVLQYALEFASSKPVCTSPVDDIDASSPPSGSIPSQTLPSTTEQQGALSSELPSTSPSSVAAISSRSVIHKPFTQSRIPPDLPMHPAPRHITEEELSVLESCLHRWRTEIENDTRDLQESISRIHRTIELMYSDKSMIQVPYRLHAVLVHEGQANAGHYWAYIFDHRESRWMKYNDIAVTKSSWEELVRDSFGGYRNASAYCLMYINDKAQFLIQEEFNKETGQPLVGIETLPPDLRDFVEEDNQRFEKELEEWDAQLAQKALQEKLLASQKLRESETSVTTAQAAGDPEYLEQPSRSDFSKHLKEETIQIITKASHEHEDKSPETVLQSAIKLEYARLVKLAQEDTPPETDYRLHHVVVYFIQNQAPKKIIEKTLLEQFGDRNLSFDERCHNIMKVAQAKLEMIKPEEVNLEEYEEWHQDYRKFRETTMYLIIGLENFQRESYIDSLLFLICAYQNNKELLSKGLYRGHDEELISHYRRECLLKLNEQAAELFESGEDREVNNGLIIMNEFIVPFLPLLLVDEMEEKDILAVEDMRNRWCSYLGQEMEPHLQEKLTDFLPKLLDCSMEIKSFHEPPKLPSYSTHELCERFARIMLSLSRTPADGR
Outline: as §1

USP28 = biological target: T4, USP28 (UniProt Q96RU2)
T4 sequence (whole entry): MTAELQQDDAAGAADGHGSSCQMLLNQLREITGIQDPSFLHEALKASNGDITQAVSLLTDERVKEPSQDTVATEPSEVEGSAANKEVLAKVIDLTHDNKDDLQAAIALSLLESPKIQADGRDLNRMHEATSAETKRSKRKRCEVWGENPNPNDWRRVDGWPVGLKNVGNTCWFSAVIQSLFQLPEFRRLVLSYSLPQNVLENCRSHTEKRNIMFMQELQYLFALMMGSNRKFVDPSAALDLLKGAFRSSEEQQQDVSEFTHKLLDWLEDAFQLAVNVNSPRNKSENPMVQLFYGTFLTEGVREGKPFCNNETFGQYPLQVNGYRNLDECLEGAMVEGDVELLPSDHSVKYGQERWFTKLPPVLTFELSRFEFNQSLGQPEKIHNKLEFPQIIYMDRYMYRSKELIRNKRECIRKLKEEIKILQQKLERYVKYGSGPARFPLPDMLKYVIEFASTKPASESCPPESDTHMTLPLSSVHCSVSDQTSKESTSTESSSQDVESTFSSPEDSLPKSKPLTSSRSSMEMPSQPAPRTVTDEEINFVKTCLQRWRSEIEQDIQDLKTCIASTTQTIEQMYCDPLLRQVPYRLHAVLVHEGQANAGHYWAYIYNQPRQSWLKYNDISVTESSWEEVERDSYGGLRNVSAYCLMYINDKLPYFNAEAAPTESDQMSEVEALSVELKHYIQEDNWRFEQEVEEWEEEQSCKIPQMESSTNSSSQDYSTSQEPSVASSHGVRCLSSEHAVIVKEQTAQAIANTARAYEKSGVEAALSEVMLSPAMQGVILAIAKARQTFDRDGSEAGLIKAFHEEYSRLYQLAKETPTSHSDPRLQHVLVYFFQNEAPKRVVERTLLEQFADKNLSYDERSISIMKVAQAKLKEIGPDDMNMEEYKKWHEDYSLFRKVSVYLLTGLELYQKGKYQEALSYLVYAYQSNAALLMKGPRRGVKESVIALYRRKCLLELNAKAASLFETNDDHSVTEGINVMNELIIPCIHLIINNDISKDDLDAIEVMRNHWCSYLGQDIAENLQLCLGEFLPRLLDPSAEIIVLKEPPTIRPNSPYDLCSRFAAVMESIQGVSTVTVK
Outline: as §1

Measured: log2 ratio of Biotin-Ahx-Ub-VS probe labelling

Sequence of USP24 (Q9UPU5 whole entry): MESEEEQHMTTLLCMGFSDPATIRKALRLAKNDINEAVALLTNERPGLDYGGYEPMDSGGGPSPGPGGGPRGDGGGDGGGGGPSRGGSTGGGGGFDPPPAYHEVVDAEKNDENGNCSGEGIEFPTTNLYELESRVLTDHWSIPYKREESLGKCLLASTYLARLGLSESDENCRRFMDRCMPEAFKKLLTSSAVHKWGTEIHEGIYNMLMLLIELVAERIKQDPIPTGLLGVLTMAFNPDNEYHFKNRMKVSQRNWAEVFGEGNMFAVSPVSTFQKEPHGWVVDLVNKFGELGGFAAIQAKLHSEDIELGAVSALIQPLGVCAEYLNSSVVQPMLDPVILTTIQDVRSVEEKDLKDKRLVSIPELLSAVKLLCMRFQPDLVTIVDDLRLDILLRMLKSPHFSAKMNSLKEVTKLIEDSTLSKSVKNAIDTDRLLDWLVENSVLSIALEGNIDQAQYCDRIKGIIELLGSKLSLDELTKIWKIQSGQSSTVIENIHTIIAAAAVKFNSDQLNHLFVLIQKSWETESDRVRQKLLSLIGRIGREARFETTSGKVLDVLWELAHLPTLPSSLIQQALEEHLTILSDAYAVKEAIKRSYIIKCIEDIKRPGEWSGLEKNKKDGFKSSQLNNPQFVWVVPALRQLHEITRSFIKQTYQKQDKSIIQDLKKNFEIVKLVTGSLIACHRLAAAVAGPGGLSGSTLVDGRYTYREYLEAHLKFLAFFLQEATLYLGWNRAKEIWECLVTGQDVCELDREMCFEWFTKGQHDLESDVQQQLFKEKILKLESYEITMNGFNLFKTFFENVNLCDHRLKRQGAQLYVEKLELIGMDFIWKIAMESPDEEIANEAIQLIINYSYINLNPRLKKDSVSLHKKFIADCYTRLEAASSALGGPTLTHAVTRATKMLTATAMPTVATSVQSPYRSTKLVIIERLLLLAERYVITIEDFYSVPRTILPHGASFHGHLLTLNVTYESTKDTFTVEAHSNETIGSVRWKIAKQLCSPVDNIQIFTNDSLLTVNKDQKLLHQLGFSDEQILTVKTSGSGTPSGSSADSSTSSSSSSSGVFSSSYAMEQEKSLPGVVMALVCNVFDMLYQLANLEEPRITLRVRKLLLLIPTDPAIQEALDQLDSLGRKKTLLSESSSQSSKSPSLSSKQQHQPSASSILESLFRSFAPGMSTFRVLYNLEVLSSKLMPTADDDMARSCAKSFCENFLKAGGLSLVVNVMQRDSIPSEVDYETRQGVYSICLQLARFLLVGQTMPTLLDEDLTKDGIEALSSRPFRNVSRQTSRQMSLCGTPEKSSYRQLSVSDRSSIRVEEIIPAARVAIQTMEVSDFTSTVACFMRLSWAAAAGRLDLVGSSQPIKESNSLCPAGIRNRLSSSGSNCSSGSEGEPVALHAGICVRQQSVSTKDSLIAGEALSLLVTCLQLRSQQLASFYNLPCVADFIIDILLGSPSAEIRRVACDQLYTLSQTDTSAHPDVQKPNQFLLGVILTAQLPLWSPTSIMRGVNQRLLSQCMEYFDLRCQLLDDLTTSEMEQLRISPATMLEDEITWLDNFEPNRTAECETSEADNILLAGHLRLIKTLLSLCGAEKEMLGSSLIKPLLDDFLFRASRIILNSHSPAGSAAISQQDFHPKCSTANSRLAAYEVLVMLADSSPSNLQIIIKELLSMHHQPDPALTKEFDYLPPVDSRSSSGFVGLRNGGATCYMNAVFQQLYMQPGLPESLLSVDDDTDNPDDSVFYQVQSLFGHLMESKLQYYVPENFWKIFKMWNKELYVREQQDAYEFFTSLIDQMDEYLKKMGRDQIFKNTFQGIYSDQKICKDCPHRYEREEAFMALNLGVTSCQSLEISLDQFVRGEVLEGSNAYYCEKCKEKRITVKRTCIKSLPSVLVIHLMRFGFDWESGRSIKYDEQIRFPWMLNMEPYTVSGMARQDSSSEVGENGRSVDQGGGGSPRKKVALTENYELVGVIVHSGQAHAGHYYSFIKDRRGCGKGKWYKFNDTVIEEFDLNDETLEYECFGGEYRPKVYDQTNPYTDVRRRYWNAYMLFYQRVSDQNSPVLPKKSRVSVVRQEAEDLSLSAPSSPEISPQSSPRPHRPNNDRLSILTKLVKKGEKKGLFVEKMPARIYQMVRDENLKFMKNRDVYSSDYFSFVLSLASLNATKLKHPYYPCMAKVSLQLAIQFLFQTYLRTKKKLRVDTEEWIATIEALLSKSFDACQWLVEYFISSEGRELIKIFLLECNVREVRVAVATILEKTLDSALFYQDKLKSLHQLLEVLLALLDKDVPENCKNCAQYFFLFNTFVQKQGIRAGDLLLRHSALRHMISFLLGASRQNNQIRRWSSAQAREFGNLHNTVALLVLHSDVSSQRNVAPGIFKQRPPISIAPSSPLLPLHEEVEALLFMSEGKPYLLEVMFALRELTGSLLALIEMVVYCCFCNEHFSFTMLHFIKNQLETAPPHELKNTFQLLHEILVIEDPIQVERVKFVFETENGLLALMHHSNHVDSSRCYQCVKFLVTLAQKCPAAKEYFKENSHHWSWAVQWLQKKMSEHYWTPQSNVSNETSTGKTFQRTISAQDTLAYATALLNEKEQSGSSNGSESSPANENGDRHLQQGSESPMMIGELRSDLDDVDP

NC(=O)C1CCCN(C(=O)CCl)C1 (stereo not given)
inactive: USP19 -0.249 | USP22 0.245 | USP24 -0.257 | USP25 -0.119 | USP28 -0.348
